Reference: PubChem BioAssay (EPA / NIEHS)
Active and inactive are the calls of the source. The calls were made as follows: active = hit-call score of the fitted dose curve at least 0.9, where 1 is the maximum; inactive = score below 0.9.

read-out: Ezrin (EZR), EZR (gene 7430); experiment: LTEA_HepaRG_EZR: Life Technologies and Expression Analysis (LTEA) Assay for Ezrin (EZR) using HepaRG (AID 2283491); details: mRNA level, 48 h; actives raise or lower the signal
Experimental: It is a marker of Cellular remodeling.Data from the assay component LTEA_HepaRG_EZR was analyzed into 1 endpoint. This assay endpoint, LTEA_HepaRG_EZR, was analyzed with bidirectional fitting relative to DMSO as the negative control and baseline of activity. Using a type of inducible reporter, measures of mRNA induction for gain or loss-of-signal activity can be used to understand regulation of transcription factor activity. To generalize the intended target to other relatable targets, this assay endpoint is annotated to the membrane protein intended target family, where the subfamily is Cellular remodeling.
A total of 1060 chemcials from the ToxCast library were tested in eight-point concentration-response experiments. Cell culture and cytotoxicity assays were conducted at Thermo Fisher Scientific's Custom Services facility (Madison, WI). A single lot of human HepaRG cells (Thermo Fisher Scientific, Frederick, MD) was used for the cell culture experiments. 96-well format collagen type I coated plates of human HepaRG cells were prepared using established methods. Briefly, cryopreserved HepaRG cells were thawed, plated at a density of approximately 100,000 cells/well in HepaRG Thaw, Plate, and General Purpose media (HPRG770, Thermo Fisher Scientific), and incubated for 48 hours. 0.5% DMSO was selected as vehicle control to balance the requisite need of DMSO in HepaRG cultures to maintain differentiation (for example, baseline metabolism, proportions of hepatocytes vs. cholangiocytes), while enabling further hepatic receptor pathway activation (for example, PXR and CAR) in response to chemical exposure. 48 hours after plating, the culture medium was replaced with HepaRG Serum-Free Incudtion Media. Cells were exposed to each test chemical in duplicate and maintained in CO2 incubators for another 48 hours. Chemical plates were thawed to room temperature and 200x concentrations of treatment groups were prepared. 8-point conentration-reponse curves were made with the highest exposure at 100 uM, followed by half-log dilutions, all in 0.5% DMSO. Each test plate contained variouse controls, induction positive controls (1mM phenobarbital), cytotoxicity positive controls ([…] aflatoxin B1), vehicle controls (0.5% DMSO), and total lysis controls (0.5% DMSO). Cell morphology images were taken using an Essen IncuCyte FLR automated microscope, with six 96-well plates imaged in about 24 minutes. Images were captured and exported and JPEG files. Spent culture media was transfered to black-well plates for the LDH assay, and remaining media was sorted at -80 C for later use. Cells were treated with RLT buffer and frozen until shipped for gene expression analysis. Total RNA was isolated from the cell suspension in 75 uL of Buffer RLT (Qiagen, Germantown, MD 20874) by Quintiles/Expression Analysis (Durham, NC) using a custom isolation procedure. Total RNA from each plate well was transferred to a preamplification plate. Fluidigm's 96.96 Dynamic ArrayTM (Fluidigm, Amsterdam, the Netherlands) technology was used for gene expression analyses by quantitative reverse transcription polymerase chain reaction (qRT-PCR, performed by Quintiles/Expression Analysis, Durham, NC)89. Standard TaqManTM Assays (Applied Biosystems/ThermoFisher Scientific, Foster City, CA) were used to assess the expression of 93 genes selected based on their selectivity and sensitivity to important hepatic receptors known to be modulated by environmental chemicals; importance in human hepatocyte functionality; and hepatotoxicity. Three "housekeeping" endogenous control genes were also included and used for normalization: actin beta (ACTB), Glyceraldehyde 3 phosphate dehydrogenase (GAPDH) and RNA Polymerase II Subunit A (POLR2A). qRT-PCR was conducted according to the manufacturer's protocol.

SMILES | outcome | AC50
CC[C@H]1OC(=O)[C@H](C)[C@@H](O[C@H]2C[C@@](C)(OC)[C@@H](O)[C@H](C)O2)[C@H](C)[C@@H](O[C@@H]2O[C@H](C)C[C@H](N(C)C)[C@H]2O)[C@](C)(O)C[C@@H](C)C(=O)[C@H](C)[C@@H](O)[C@]1(C)O | inactive | –
Cn1c(=O)cc(Oc2ccc(F)cc2F)c2cnc(NCC(C)(C)O)nc21 | inactive | –
O=C(NS(=O)(=O)/C=C/c1ccccc1)c1ccc(F)cc1Cl | inactive | –
COC(=O)c1c(Cl)c(Cl)c(C(=O)OC)c(Cl)c1Cl | inactive | –
COc1ccc(/C=C/S(=O)(=O)NC(=O)c2ccc(C)cc2Cl)cc1 | inactive | –
CN(C)c1ccc(N=NS(=O)(=O)O)cc1 | inactive | –
CCC(C)(C)C(=O)O[C@H]1C[C@@H](C)C=C2C=C[C@H](C)[C@H](CC[C@@H]3C[C@@H](O)CC(=O)O3)[C@H]21 | inactive | –
Clc1nc(Cl)c(Cl)c(Cl)c1Cl | inactive | –
CC[C@H]1CC[C@H](NCc2cc3c(cc2OC)[C@H]2C[C@H]2C(=O)N3C)[C@H](c2ccccc2)N1 | inactive | –
CC(C)(O)c1coc(S(=O)(=O)NC(=O)Nc2c3c(cc4c2CCC4)CCC3)c1 | inactive | –
C1N2CN3CN1CN(C2)C3 | inactive | –
O=c1n(CC2CO2)c(=O)n(CC2CO2)c(=O)n1CC1CO1 (stereo not given) | inactive | –
Nc1nc2ncc(CNc3ccc(C(=O)N[C@@H](CCC(=O)O)C(=O)O)cc3)nc2c(=O)[nH]1 | inactive | –
CC/C(=C\C(=N/O)C(N)=O)C(C)[N+](=O)[O-] (stereo not given) | inactive | –
O=C(O)CC(O)C(=O)O (stereo not given) | inactive | –
CC(C)=CCC/C(C)=C\CO | inactive | –
O=C(O)CCN(C1(C(=O)NO)CCCC1)S(=O)(=O)c1ccc(Oc2ccc(F)cc2)cc1 | inactive | –
Cc1c(-c2cccnc2)c2ccccc2n1CCCCC(=O)O | inactive | –
Nc1ccc(Nc2ccccc2)cc1 | inactive | –
CC1=CC(=O)CC(C)(C)C1 | inactive | –

SMILES | outcome | AC50
C1=CCCC=CCCC=CCC1 | inactive | –
NC(=O)NO | inactive | –
C=CC(=C)CCC=C(C)C | inactive | –
O=C1CCCCCN1 | inactive | –
CN(C)c1ccc(Cc2ccc(N(C)C)cc2)cc1 | inactive | –
O=C1OC(=O)C2C3C=CC(C3)C12 (stereo not given) | inactive | –
CCCC(=O)OCC | inactive | –
CC1(C)C(=O)N(Br)C(=O)N1Br | inactive | –
Cn1cnc([N+](=O)[O-])c1Sc1ncnc2nc[nH]c12 | inactive | –
Cc1[nH]cnc1C[C@H]1CCc2c(C)c3ccccc3n2C1=O | – | 11.8 µM (active)
O=C1CCC(N2C(=O)c3ccccc3C2=O)C(=O)N1 (stereo not given) | inactive | –
CC(=O)OCCC(C)C | inactive | –
CCCCCCCCCCCCc1ccccc1 | inactive | –
CCCN(C1CCN(C(=O)C2CCNCC2)CC1)[C@@H]1CCc2ccc(OC)cc2C1 | inactive | –
CCCCCCc1ccc(O)cc1O | inactive | –
O=C(OC[C@H]1O[C@@H](OC(=O)c2cc(O)c(O)c(OC(=O)c3cc(O)c(O)c(O)c3)c2)[C@H](OC(=O)c2cc(O)c(O)c(OC(=O)c3cc(O)c(O)c(O)c3)c2)[C@@H](OC(=O)c2cc(O)c(O)c(OC(=O)c3cc(O)c(O)c(O)c3)c2)[C@@H]1OC(=O)c1cc(O)c(O)c(OC(=O)c2cc(O)c(O)c(O)c2)c1)c1cc(O)c(O)c(OC(=O)c2cc(O)c(O)c(O)c2)c1 | inactive | –
COC(=O)CC(=O)OC | inactive | –
CCCCC(CC)COC(=O)CCCCCCCCC(=O)OCC(CC)CCCC (stereo not given) | inactive | –
CCCCCCCCO | inactive | –
CCCCCCCCCCCCCCCO | inactive | –
